Data: PubChem BioAssay (EPA / NIEHS)
Values joined by “and” are separate entries in the source; they are usually repeats but may differ in a detail not shown here. Equal values may be shown once. Some compounds were tested as several samples or in several runs, with calls that do not always agree. Active and inactive are the calls of the source. How the source made its calls: active means hit-call score of the fitted dose curve at least 0.9, where 1 is the maximum; inactive means score below 0.9.

How the values were obtained:
[1] = ATG_GLI_CIS: Attagene CIS-FACTORIAL HepG2 Assay for human Zinc Finger Protein GLI1 (AID 2282945); settings: HepG2, Attagene cis-factorial reporter mRNA, GLI element; actives raise or lower the signal
Procedure, shortened: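 Bidirectional curve fits relative to DMSO, using reporter mRNA levels from RT-PCR plus capillary electrophoresis. Cells were HepG2 transiently carrying cis-regulated reporter constructs, harvested 24 h after dosing.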

[2] = molecular target: Bile acid receptor (Homo sapiens) (UniProt Q96RI1); assay: ATG_IR1_CIS: Attagene CIS-FACTORIAL HepG2 Assay for human Nuclear Receptor Subfamily 1 Group H Member 4 (NR1H4), IR1 submotif (AID 2282946); settings: IR1 reporter transcription, actives raise or lower the signal
Bile acid receptor (Homo sapiens), sequence (Q96RI1 whole entry, looked up): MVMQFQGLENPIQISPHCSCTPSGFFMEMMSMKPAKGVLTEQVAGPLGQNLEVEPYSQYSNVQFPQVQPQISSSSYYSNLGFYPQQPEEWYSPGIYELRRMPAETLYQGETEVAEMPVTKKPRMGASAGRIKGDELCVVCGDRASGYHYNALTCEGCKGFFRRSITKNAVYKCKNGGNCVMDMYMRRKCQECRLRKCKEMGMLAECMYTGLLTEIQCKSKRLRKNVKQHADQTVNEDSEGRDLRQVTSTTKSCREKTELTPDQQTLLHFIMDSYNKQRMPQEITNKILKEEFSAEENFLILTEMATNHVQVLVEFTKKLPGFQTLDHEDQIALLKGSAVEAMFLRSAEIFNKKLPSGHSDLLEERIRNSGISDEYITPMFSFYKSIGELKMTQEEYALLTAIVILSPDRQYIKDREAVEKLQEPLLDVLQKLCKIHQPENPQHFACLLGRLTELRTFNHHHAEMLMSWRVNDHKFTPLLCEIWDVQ
Procedure, shortened: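 HepG2 cells transiently transfected with multiplexed cis-element reporter units read endogenous transcription factor activity. After 24 h compound exposure, reporter mRNA was quantified by RT-PCR, fluorescent labelling, HpaI digestion and capillary electrophoresis; bidirectional fitting versus DMSO baseline.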

[3] = ATG_GRE_CIS: Attagene CIS-FACTORIAL HepG2 Assay for human Glucocorticoid Response Elements (GRE) (AID 2282947); settings: HepG2 GRE cis-reporter, Attagene multiplex mRNA; actives raise or lower the signal
Procedure, shortened: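 Reporter transcripts read by RT-PCR with capillary electrophoresis fluorescence after a 24 h chemical exposure of HepG2 cells transiently transfected with multiple cis-element reporter units. Gain or loss fitted against DMSO.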

[4] = ATG_ISRE_CIS: Attagene CIS-FACTORIAL HepG2 Assay for human Interferon Regulatory Factor 1 (IRF1) binding to an Interferon-Stimulated Response Element (ISRE) (AID 2282948); settings: HepG2 ISRE cis-reporter (Attagene), mRNA transcription readout; actives raise or lower the signal
Procedure, shortened: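 Read-out: fluorescent RT-PCR products resolved by capillary electrophoresis, reporting endogenous transcription factor activity via ISRE-driven reporter mRNA in transfected HepG2 cells dosed for 24 h; gain or loss fitted relative to DMSO.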

[5] = ATG_M_32_CIS: Attagene CIS-FACTORIAL HepG2 Assay for M32 Transcription Factor (Internal Marker) (AID 2282949); settings: HepG2 Attagene cis-factorial M32 reporter, mRNA; actives raise or lower the signal;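 further: background control marker of the multiplexed CIS panel rather than a real target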
Procedure, shortened: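 HepG2 human liver cells transiently transfected with cis-promoter-driven multiple reporter transcription units, dosed 24 h. Reporter mRNA quantified by RT-PCR, FAM-labelled primer extension, HpaI digest and capillary electrophoresis; bidirectional fit versus DMSO baseline.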

[6] = molecular target: Hypoxia-inducible factor 1-alpha (Homo sapiens) (UniProt Q16665); assay: ATG_HIF1a_CIS: Attagene CIS-FACTORIAL HepG2 Assay for human Hypoxia Inducible Factor 1 (HIF1A) (AID 2282951); settings: HepG2 Attagene cis-factorial HIF1a reporter transcription; actives raise or lower the signal
Hypoxia-inducible factor 1-alpha (Homo sapiens), sequence (Q16665 whole entry, looked up): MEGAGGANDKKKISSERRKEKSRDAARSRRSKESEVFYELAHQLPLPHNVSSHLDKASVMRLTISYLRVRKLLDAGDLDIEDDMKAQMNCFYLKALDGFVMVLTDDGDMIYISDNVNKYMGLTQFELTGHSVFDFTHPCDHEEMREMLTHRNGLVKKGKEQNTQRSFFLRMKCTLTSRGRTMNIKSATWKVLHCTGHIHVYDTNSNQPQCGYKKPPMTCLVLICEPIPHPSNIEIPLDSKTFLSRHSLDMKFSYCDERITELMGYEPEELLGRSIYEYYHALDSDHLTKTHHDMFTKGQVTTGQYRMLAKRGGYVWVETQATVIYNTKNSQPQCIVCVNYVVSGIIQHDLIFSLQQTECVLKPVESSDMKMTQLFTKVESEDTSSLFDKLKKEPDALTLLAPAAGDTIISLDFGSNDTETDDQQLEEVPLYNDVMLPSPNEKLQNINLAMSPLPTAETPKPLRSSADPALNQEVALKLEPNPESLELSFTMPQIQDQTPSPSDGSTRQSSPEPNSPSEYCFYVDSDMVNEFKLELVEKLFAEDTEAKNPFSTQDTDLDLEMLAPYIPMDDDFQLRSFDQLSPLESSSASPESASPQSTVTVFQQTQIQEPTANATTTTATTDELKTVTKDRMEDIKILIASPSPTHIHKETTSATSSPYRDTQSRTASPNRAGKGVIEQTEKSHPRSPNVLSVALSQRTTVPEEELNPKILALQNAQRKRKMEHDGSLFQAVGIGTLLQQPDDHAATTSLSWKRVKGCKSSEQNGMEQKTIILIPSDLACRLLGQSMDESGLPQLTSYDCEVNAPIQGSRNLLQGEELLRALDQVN
Procedure, shortened: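 Measures endogenous transcription-factor activity through cis-regulated reporter mRNA in HepG2. Cells dosed 24 h; transcripts quantified by RT-PCR with 6-FAM-labelled products separated by capillary electrophoresis; DMSO serves as negative control.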

[7] = molecular target: Hepatocyte nuclear factor 6 (Homo sapiens) (UniProt Q9UBC0); assay: ATG_HNF6_CIS: Attagene CIS-FACTORIAL HepG2 Assay for human Hepatocyte Nuclear Factor 6 (HNF6) (AID 2282952); settings: HepG2 Attagene cis-factorial HNF6 reporter transcription; actives raise or lower the signal
Hepatocyte nuclear factor 6 (Homo sapiens), sequence (Q9UBC0 whole entry, looked up, the tested form may be a part): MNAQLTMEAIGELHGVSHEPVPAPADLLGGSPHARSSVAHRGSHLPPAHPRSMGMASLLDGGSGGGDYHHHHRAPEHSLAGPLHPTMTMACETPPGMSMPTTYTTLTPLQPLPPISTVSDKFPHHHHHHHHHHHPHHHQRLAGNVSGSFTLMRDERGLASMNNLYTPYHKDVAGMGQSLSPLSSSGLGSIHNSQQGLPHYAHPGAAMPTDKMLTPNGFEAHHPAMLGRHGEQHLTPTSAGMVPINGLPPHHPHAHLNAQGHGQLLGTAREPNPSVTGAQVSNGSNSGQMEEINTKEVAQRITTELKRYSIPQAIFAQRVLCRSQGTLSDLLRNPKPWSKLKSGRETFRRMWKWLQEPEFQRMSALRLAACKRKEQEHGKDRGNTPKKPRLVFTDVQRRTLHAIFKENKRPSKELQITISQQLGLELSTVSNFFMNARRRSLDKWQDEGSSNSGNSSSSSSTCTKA
Procedure, shortened: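 Twenty-four-hour chemical treatment of reporter-transfected HepG2 cells precedes RNA isolation, DNase-treated reverse transcription and PCR of reporter sequences. Labelled fragments are sized by capillary electrophoresis and fitted bidirectionally versus DMSO.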

[8] = molecular target: Heat shock factor protein 1 (Homo sapiens) (UniProt Q00613); assay: ATG_HSE_CIS: Attagene CIS-FACTORIAL HepG2 Assay for human Heat Shock Transcription Factor 1 (HSE) (AID 2282953); settings: HepG2 HSE cis-reporter, Attagene RNA transcription; actives raise or lower the signal
Heat shock factor protein 1 (Homo sapiens), sequence (Q00613 whole entry, looked up): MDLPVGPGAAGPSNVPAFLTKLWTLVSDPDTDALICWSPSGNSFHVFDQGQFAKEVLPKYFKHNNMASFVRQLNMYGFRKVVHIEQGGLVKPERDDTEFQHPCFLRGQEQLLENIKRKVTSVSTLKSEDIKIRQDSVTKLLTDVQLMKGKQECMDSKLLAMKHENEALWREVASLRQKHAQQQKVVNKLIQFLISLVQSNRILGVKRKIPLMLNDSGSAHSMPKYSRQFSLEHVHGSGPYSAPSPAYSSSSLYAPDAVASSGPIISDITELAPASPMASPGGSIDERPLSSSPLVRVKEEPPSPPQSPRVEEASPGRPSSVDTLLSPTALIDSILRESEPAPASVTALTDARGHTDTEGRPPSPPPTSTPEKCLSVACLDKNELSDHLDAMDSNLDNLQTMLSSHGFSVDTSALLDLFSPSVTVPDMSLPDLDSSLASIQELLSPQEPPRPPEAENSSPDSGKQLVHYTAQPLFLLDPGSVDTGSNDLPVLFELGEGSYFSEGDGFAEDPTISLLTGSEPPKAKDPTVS
Procedure, shortened: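 Using HepG2 with transfected cis-driven reporter constructs, compound effects on endogenous factor activity are scored as reporter mRNA change at 24 h. Detection: RT-PCR, HpaI digestion, capillary electrophoresis; bidirectional fitting to DMSO.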

[9] = ATG_MRE_CIS: Attagene CIS-FACTORIAL HepG2 Assay for human Metal Responsive Element (MRE) (AID 2282954); settings: HepG2 MRE cis-reporter transcription, Attagene multiplex; actives raise or lower the signal
Procedure, shortened: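 Endogenous MRE-dependent transcription read as reporter mRNA in transiently transfected human HepG2 cells at 24 h. RNA reverse-transcribed, PCR-amplified, labelled and resolved by capillary electrophoresis; gain or loss relative to DMSO.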

[10] = ATG_PBREM_CIS: Attagene CIS-FACTORIAL HepG2 Assay for human Phenobarbital-responsive Enhancer Module (PBREM) (AID 2282955); settings: HepG2 PBREM cis-reporter, Attagene multiplexed transcription; actives raise or lower the signal
Procedure, shortened: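 Fluorescence of labelled reporter cDNA fragments, resolved by capillary electrophoresis, gives mRNA induction in transfected HepG2 cells treated for 24 h; DMSO serves as negative control and baseline.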

[11] = ATG_PXRE_CIS: Attagene CIS-FACTORIAL HepG2 Assay for human Pregnane X Receptor Element (PXRE) (AID 2282957); settings: HepG2 Attagene CIS-FACTORIAL PXRE reporter, mRNA; actives raise or lower the signal
Procedure, shortened: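 Bidirectional activity, baselined to DMSO, derived from reporter mRNA fluorescence (RT-PCR plus capillary electrophoresis) in HepG2 cells bearing cis-promoter reporter units, 24 h exposure.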

[12] = ATG_RORE_CIS: Attagene CIS-FACTORIAL HepG2 Assay for human RAR-related Orphan Receptor Element (RORE) (AID 2282959); settings: HepG2 Attagene cis-factorial RORE reporter, mRNA; actives raise or lower the signal
Procedure, shortened: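 Cells were HepG2 carrying transfected cis-regulated reporter constructs, dosed for 24 hours. Total RNA was reverse-transcribed and reporter cDNA amplified, fluorescently labeled and sized by capillary electrophoresis. Activity was fitted bidirectionally relative to DMSO.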

[13] = ATG_Sox_CIS: Attagene CIS-FACTORIAL HepG2 Assay for human SRY-box transcription factor (SOX) (AID 2282960); settings: HepG2 Attagene cis-factorial SOX reporter, mRNA; actives raise or lower the signal
Procedure, shortened: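 Transient MRTU transfection of HepG2; 24 h compound incubation; TriZol RNA, oligo(dT) RT, PCR, 6-FAM primer extension, HpaI cut, CE. Bidirectional fit, DMSO = baseline.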

[14] = molecular target: Transcription factor Sp1 (Homo sapiens) (UniProt P08047); assay: ATG_Sp1_CIS: Attagene CIS-FACTORIAL HepG2 Assay for human Specificity Protein 1 (Sp1) (AID 2282961); settings: HepG2 Sp1 cis-reporter transcription, actives raise or lower the signal
Transcription factor Sp1 (Homo sapiens), sequence (P08047 whole entry, looked up): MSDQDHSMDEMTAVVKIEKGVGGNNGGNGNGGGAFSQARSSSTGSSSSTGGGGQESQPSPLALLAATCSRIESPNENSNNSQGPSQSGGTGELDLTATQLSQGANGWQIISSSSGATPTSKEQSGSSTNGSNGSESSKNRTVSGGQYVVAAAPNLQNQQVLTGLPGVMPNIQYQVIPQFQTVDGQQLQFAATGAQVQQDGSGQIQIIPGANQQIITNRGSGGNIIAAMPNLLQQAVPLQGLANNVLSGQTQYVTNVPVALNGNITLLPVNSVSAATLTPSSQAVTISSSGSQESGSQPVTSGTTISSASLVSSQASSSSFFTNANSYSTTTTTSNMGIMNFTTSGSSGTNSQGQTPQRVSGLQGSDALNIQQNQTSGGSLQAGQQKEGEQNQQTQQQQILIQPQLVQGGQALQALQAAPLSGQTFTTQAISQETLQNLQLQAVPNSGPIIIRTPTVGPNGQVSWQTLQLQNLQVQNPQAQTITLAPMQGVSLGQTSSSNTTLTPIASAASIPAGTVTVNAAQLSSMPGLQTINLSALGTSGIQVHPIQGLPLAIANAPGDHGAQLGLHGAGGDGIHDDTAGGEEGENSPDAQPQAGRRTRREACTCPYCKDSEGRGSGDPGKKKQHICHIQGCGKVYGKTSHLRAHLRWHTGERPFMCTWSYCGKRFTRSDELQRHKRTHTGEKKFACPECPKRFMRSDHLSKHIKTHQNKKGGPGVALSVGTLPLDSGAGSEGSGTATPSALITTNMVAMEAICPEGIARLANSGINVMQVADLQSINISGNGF
Procedure, shortened: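 Endogenous Sp1 activity was gauged in human liver HepG2 cells bearing transfected reporter units under a cis-regulating promoter. After 24 h dosing, reporter mRNA was quantified by RT-PCR with capillary electrophoresis, and activity fitted bidirectionally versus DMSO.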

[15] = ATG_SREBP_CIS: Attagene CIS-FACTORIAL HepG2 Assay for human Sterol Regulatory Element Binding (SREBP) (AID 2282962); settings: HepG2 Attagene cis-factorial SREBP reporter, mRNA; actives raise or lower the signal
Procedure, shortened: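 Readout: fluorescent reporter-transcript peaks resolved by capillary electrophoresis after RT-PCR. Cells were human HepG2 carrying transfected cis-promoter reporter constructs, dosed for 24 h. Gain or loss of signal was fitted against DMSO controls.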

[16] = molecular target: Signal transducer and activator of transcription 3 (Homo sapiens) (UniProt P40763); assay: ATG_STAT3_CIS: Attagene CIS-FACTORIAL HepG2 Assay for human Signal Transducer and Activator of Transcription 3 (STAT3) (AID 2282963); settings: HepG2, Attagene cis-factorial STAT3 reporter transcription; actives raise or lower the signal
Signal transducer and activator of transcription 3 (Homo sapiens), sequence (P40763 whole entry, looked up): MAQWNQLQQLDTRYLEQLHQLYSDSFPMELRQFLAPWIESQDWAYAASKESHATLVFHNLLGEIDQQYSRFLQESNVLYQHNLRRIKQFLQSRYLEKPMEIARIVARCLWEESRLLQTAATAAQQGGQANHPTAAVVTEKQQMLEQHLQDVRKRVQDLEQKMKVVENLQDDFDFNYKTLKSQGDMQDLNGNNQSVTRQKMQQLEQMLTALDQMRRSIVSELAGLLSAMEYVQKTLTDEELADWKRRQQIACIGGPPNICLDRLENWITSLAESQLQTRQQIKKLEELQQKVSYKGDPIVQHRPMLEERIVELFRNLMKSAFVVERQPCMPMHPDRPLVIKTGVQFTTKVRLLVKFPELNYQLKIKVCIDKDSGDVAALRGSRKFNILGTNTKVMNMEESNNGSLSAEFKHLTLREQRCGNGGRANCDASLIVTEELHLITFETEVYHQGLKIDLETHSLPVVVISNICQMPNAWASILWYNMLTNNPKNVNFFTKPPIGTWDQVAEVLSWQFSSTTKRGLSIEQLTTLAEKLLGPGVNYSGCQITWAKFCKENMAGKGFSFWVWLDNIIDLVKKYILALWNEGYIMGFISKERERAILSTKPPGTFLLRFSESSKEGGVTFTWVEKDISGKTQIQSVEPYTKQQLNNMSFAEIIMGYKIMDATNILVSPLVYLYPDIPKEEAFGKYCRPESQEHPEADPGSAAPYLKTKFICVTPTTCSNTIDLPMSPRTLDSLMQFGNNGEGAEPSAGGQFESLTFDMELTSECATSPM
Procedure, shortened: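 Readout is reporter transcript quantified by RT-PCR and capillary electrophoresis, with 6-FAM primer extension and HpaI digestion. Total RNA is taken 24 h after dosing transiently transfected HepG2 carrying cis-regulated reporter units. Bidirectional fit against DMSO.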

[17] = ATG_TA_CIS: Attagene CIS-FACTORIAL HepG2 Assay for human TA Basal Promoter (AID 2282964); settings: HepG2 Attagene CIS-factorial TA basal promoter reporter; actives raise or lower the signal
Procedure, shortened: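 Transient MRTU transfection of HepG2 preceded 24 h compound exposure. Reporter mRNA levels were then read by RT-PCR with capillary electrophoresis, and this background-control endpoint was fitted bidirectionally to DMSO.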

[18] = ATG_M_06_CIS: Attagene CIS-FACTORIAL HepG2 Assay for M06 Transcription Factor (Internal Marker) (AID 2282950); settings: HepG2 Attagene CIS-FACTORIAL M06 internal marker reporter; actives raise or lower the signal
Procedure, shortened: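 One of many multiplexed endpoints: HepG2 reporter mRNA after 24 h dosing, detected by RT-PCR and capillary electrophoresis fluorescence; gain or loss of signal analysed against DMSO.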

[19] = molecular target: Paired box protein Pax-6 (Homo sapiens) (UniProt P26367); assay: ATG_Pax6_CIS: Attagene CIS-FACTORIAL HepG2 Assay for human Paired Box 6 (PAX6) (AID 2282956); settings: HepG2 CIS-FACTORIAL PAX6 reporter transcription, RNA readout; actives raise or lower the signal
Paired box protein Pax-6 (Homo sapiens), sequence (P26367 whole entry, looked up): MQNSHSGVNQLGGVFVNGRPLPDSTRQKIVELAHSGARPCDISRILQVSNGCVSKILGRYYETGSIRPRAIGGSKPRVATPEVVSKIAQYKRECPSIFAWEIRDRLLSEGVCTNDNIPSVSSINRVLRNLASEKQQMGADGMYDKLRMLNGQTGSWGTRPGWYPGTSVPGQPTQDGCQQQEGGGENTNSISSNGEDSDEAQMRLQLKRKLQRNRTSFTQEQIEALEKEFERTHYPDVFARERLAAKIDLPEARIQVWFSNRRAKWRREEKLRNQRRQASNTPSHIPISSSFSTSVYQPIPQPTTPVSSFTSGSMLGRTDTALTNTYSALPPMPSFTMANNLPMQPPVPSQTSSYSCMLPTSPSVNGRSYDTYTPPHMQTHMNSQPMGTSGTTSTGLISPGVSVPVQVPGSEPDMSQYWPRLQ
Procedure, shortened: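 Readout: reporter transcript fluorescence after RT-PCR and capillary electrophoresis. Cells: HepG2, transiently transfected with cis-regulated MRTUs. Exposure 24 h. Gain or loss of signal fitted bidirectionally relative to DMSO.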

[20] = ATG_PPRE_CIS: Attagene CIS-FACTORIAL HepG2 Assay for human Peroxisome Proliferator-activated Response Element (PPRE) (AID 2282958); settings: HepG2 PPRE cis-element reporter, Attagene transcription factor profiling; actives raise or lower the signal
Procedure, shortened: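 Cells are first transfected transiently with the multiplexed reporter library, then dosed for 24 h. Total RNA is reverse-transcribed, amplified, fluorescently end-labeled and HpaI-cut before capillary electrophoresis; activity is fitted bidirectionally against DMSO controls.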

Measured: AC50

CC(C)(C)c1ccc(O)c(C(C)(C)C)c1
active: [2] 5.79 µM | [11] 7.21 µM
not listed: [18] | [19] | [20]
inactive: all other assays above

CCc1ccc(CCOc2ccc(CC3SC(=O)NC3=O)cc2)nc1 (centres undefined)
active: [11] 6.6 µM and 1.59 µM | [15] 26.2 µM
inactive: [1] | [3] | [4] | [5] | [18] | [6] | [7] | [8] | [9] | [10] | [19] | [12] | [13] | [14] | [15] | [16] | [17]

FC(F)(I)C(F)(F)C(F)(F)C(F)(F)C(F)(F)C(F)(F)I
active: [3] 18.1 µM | [17] 16 µM
not listed: [18] | [19]
inactive: all other assays above
